A number with no mark means an inactive call. For some of these results: Entries with a potency or affinity are not part of this list. Active and inactive are the calls of the source. Unless noted, no rule for the calls is given here.

A short description of experiment [1]: antimalarial activity against Dd2 strain (AID 2302;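 active = growth inhibition above 50% at the single 2 µM test dose, taken to imply half-maximal potency below 2 µM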;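 also: 0% = DMSO untreated growth and 100% = chloroquine plus artemisinin killed control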). As to conditions: P. falciparum Dd2 in RBCs, LDH growth readout, 72 h; at 2 µM; hits give high values.
Experiment [2] is described as follows: human hepatoma cell viability loss – ATP luminescence, cytotoxicity control for P. falciparum antimalarial project, primary screen (AID 2303;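 active = inhibition above 50%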;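 also: 0% = DMSO wells and 100% = digitonin-killed cells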). As to conditions: HepG2 viability, 24-48 h, at 10 µM, hits give high values.
Experiment [3] addresses L-lactate dehydrogenase (Plasmodium falciparum (isolate CDC / Honduras)) (UniProt Q27743). Put plainly: PfLDH activity inhibition – cell lysate, 3D7 strain, counter-screen for P. falciparum growth inhibition project (AID 2304).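 Also: 0% = vehicle and 100% = reference inhibitor.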 As to conditions: P. falciparum 3D7 crude extract, LDH APAD/NBT absorbance; at 2 µM; hits give high values. Background: A counterscreen serves to expose hits that act by an unwanted route or on another target.

A short description of experiment [4]: inhibition of 3D7 malaria parasite growth – strain 3D7 (AID 2306).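 Also: 0% = DMSO wells and 100% = chloroquine plus artemisinin control wells.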 The settings on record: P. falciparum 3D7 erythrocytic growth, LDH absorbance, 72 h; at 2 µM; hits give high values.
Experiment [5] concerns the target Calcium-dependent protein kinase 1 (Plasmodium falciparum (isolate 3D7)) (UniProt P62344). Nature of the experiment: PfCDPK1 kinase inhibitors, biochemical, TCAMS library (AID 1159585; cut-off not given, nearly all actives have IC50 up to about 0.98 µM;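 also: inhibitors leave more ATP so luminescence rises with inhibition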). The settings on record: recombinant PfCDPK1, Kinase-Glo ATP depletion luminescence. (In Kinase-Glo more light means more ATP remaining.)
Experiment [6] addresses Plasmodium falciparum protein kinase 6 (PK6, PF3D7_1337100) (UniProt Q8IDW1). Nature of the experiment: PfPK6 kinase inhibitors, biochemical, TCAMS library (AID 1159586). As to conditions: recombinant PfPK6, Kinase-Glo ATP depletion luminescence.
Experiment [7] has as its target Protein kinase 7 (PK7), Plasmodium falciparum 3D7 (PF3D7_0213400) (UniProt Q7YTF7). Put plainly: inhibition of Plasmodium PK7 catalytic activity – biochemical, TCAMS antimalarial set, Kinase-Glo luminescence (AID 1159587). The settings on record: recombinant PfPK7, Kinase-Glo ATP depletion luminescence.
Experiment [8] concerns the target Calcium-dependent protein kinase 4 (Plasmodium falciparum (isolate 3D7)) (UniProt Q8IBS5). Put plainly: PfCDPK4 kinase inhibitors, biochemical, TCAMS library (AID 1159588; cut-off not given, nearly all actives have IC50 up to about 0.91 µM). As to conditions: recombinant PfCDPK4, Kinase-Glo ATP depletion luminescence.

Chain of Plasmodium falciparum protein kinase 6 (PK6, PF3D7_1337100) (Q8IDW1 1-305): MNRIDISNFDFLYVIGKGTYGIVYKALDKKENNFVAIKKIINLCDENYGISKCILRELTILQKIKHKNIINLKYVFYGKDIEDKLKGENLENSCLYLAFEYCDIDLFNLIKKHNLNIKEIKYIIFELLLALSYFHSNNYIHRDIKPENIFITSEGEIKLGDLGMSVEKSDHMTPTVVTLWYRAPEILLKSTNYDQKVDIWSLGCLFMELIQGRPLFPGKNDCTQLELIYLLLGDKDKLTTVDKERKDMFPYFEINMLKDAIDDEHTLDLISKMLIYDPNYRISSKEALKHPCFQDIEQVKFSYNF
Chain of Calcium-dependent protein kinase 1 (Plasmodium falciparum (isolate 3D7)) (P62344 whole entry, looked up): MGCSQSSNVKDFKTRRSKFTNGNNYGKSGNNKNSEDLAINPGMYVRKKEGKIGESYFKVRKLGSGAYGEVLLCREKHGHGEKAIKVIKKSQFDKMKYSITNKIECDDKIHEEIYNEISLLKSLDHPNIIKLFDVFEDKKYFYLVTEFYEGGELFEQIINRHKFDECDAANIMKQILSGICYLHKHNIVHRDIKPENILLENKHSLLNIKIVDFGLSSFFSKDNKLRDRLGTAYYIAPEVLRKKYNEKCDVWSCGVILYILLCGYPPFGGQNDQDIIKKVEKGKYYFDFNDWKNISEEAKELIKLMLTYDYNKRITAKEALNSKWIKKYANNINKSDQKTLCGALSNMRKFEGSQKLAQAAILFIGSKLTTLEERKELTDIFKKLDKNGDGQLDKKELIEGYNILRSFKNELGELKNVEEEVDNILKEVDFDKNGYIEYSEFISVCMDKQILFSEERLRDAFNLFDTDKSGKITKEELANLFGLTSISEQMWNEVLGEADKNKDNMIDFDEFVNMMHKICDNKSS
Chain of Calcium-dependent protein kinase 4 (Plasmodium falciparum (isolate 3D7)) (Q8IBS5 whole entry, looked up): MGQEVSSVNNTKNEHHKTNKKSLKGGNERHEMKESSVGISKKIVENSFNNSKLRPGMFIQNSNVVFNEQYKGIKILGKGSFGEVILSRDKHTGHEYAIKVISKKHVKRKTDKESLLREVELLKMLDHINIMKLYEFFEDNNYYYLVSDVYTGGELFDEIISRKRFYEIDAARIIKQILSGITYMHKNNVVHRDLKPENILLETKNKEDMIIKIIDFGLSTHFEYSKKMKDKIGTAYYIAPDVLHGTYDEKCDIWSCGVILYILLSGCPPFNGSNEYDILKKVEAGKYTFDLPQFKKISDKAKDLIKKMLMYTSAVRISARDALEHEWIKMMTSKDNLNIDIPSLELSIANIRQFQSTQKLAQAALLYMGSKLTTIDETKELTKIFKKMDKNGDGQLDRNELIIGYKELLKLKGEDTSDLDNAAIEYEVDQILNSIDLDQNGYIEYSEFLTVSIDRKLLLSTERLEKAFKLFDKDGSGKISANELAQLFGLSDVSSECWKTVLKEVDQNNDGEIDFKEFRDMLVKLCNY
Chain of Protein kinase 7 (PK7), Plasmodium falciparum 3D7 (PF3D7_0213400) (Q7YTF7 1-343): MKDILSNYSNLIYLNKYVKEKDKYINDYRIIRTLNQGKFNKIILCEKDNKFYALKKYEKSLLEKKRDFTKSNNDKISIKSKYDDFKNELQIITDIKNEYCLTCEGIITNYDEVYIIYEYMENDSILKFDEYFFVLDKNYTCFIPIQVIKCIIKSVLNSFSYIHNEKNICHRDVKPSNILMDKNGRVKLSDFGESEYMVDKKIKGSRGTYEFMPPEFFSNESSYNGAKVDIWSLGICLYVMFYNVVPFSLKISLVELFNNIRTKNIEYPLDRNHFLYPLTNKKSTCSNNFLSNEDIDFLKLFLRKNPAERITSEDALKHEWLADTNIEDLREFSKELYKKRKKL
Chain of L-lactate dehydrogenase (Plasmodium falciparum (isolate CDC / Honduras)) (Q27743 whole entry, looked up): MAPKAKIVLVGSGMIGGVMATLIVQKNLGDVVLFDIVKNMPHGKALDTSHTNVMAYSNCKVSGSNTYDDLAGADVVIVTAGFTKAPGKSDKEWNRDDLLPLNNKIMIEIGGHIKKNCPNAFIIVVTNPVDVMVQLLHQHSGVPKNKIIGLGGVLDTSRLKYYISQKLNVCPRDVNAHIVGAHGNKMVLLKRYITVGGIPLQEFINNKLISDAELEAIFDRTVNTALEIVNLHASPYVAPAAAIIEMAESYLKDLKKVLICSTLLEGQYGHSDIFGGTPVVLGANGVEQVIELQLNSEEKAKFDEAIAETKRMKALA

Usually inhibition stands for the change of the read-out against control, counted positive when it falls. In the case of `CC[C@H]1CN2CC[C@H]1C[C@H]2[C@H](O)c1ccnc2ccc(C#N)cc12`, the growth inhibition is 55% (active) in experiment [1] and 100% (active) in experiment [4]. For the same molecule, the inhibition is 0% in experiment [2] and 5% in experiment [3]. For the same molecule, the outcome in experiment [5], in experiment [6], in experiment [7] and in experiment [8] was inactive.

With `COc1ccc2nc(-c3ccc(F)cc3)cc([C@@H](O)[C@@H]3C[C@@H]4CCN3CC4C=NO)c2c1` (stereo partly specified), the results for the growth inhibition in experiment [1] and in experiment [4] were 94% (active) and 100% (active), respectively. The inhibition was 14% in experiment [2] and -2% in experiment [3]. The outcome in experiment [5], in experiment [6], in experiment [7] and in experiment [8] was inactive.

Take `Cc1[nH]c2cc(Cl)ccc2c1C1=CCN(CCN2CCOc3c(Br)cccc3C2=O)CC1`: the growth inhibition is 58% (active) in experiment [1] and 90% (active) in experiment [4]. In addition, the inhibition in experiment [2] was 1%; in experiment [3], 4%. Besides, the outcome in experiment [5], in experiment [6], in experiment [7] and in experiment [8] was inactive.

On to `CCC(C)CN1CCC(N(C)c2cc(NC(=O)c3cccc(C)c3)ccn2)CC1` (stereo unspecified), for which the growth inhibition in experiment [1] was 14%; in experiment [4] it was 93% (active). Besides, the inhibition in experiment [2] and in experiment [3] was 1% each time. Also, the result in experiment [5], in experiment [6], in experiment [7] and in experiment [8] was inactive.

As to `COc1ccc(C[C@@H](C)NC[C@H](O)c2cccc(Cl)c2)cc1F`, the results for the growth inhibition in experiment [1] and in experiment [4] were 76% (active) and 88% (active), respectively. Besides, the inhibition in experiment [2] was 2%; in experiment [3] it was -2%. The outcome in experiment [5], in experiment [6], in experiment [7] and in experiment [8] was inactive.

Take `Cc1cc(-c2ncc[nH]2)ccc1-c1ccc(C(=O)N2CCc3cc4c(cc32)C2(CCN(C)CC2)CO4)cc1`: the growth inhibition was 98% (active) in experiment [1] and 101% (active) in experiment [4]. Also, the inhibition in experiment [2] was 32%; in experiment [3] it was 0%. For the same molecule, the outcome in experiment [5], in experiment [6], in experiment [7] and in experiment [8] was inactive.

With `FC(F)(F)c1ccc(NC(=S)N2CCC(CN3CCC(c4c[nH]c5ccccc45)CC3)CC2)cc1`, the results for the growth inhibition in experiment [1] and in experiment [4] were 45% and 100% (active), respectively. The figures for the inhibition in experiment [2] and in experiment [3] were 35% and -6%, respectively. The result in experiment [5], in experiment [6], in experiment [7] and in experiment [8] was inactive.

On to `COc1cccc(C=CC(=O)NC2CCC(CN3CCC(c4c[nH]c5ccccc45)CC3)CC2)c1OC` (stereo unspecified), for which the growth inhibition in experiment [1] was 40%; in experiment [4], 102% (active). For the same molecule, the inhibition was 37% in experiment [2] and -1% in experiment [3]. Further, the outcome in experiment [5], in experiment [6], in experiment [7] and in experiment [8] was inactive.

As for `CC[C@H]1CN2CC[C@@H]1C[C@H]2[C@H](O)c1cc(-c2cccnc2)nc2ccc(OC)cc12`, the growth inhibition in experiment [1] and in experiment [4] was 99% (active) in each case. Besides, the results for the inhibition in experiment [2] and in experiment [3] were 20% and 3%, respectively. In addition, the outcome in experiment [5], in experiment [6], in experiment [7] and in experiment [8] was inactive.

Regarding `COc1ccc2[nH]cc(C3CCN(Cc4ccc(NC(=O)c5ccc(-c6ccccc6)cc5)cc4)CC3)c2c1`, the growth inhibition in experiment [1] is 72% (active); in experiment [4] it was 101% (active). The inhibition in experiment [2] is 24%; in experiment [3] it was -6%. Also, the outcome in experiment [5], in experiment [6], in experiment [7] and in experiment [8] was inactive.

Take `CC[C@H]1CN2CC[C@@H]1C[C@H]2[C@H](O)c1cc(-c2cc(Cl)cc(Cl)c2)nc2ccc(OC)cc12`: the growth inhibition is 97% (active) in experiment [1] and 99% (active) in experiment [4]. The inhibition in experiment [2] is 0%; in experiment [3], -1%. Also, the outcome in experiment [5], in experiment [6], in experiment [7] and in experiment [8] was inactive.

Turning to `CC[C@H]1CN2CC[C@H]1C[C@H]2C(O)c1cc(OC)nc2ccccc12` (stereo partly specified), the growth inhibition in experiment [1] was 98% (active); in experiment [4] it was 100% (active). Besides, the values for the inhibition in experiment [2] and in experiment [3] were -2% and -1%, respectively. The outcome in experiment [5], in experiment [6], in experiment [7] and in experiment [8] was inactive.

Consider `CC[C@H]1CN2CC[C@@H]1C[C@H]2[C@H](O)c1cc(N2CCOCC2)nc2ccc(OC)cc12`, for which the growth inhibition in experiment [1] and in experiment [4] was 99% (active) throughout. Further, the inhibition was 10% in experiment [2] and 3% in experiment [3]. Also, the result in experiment [5], in experiment [6], in experiment [7] and in experiment [8] was inactive.

`C#CCN1CCC2=C(C1)c1c(O)cc(C(C)CCCc3ccc(F)cc3)cc1OC2(C)C` (stereo unspecified): the growth inhibition in experiment [1] was 90% (active); in experiment [4], 98% (active). The inhibition was 1% in experiment [2] and 5% in experiment [3]. Moreover, the result in experiment [5], in experiment [6], in experiment [7] and in experiment [8] was inactive.

`CNC(=O)c1ccc2[nH]cc(C3CCN(CC4CCC(NC(=O)/C=C/c5ccc(Cl)c(Cl)c5)CC4)CC3)c2c1` (stereo unspecified): the growth inhibition was 90% (active) in experiment [1] and 100% (active) in experiment [4]. The inhibition is -1% in experiment [2] and -7% in experiment [3]. The result in experiment [5], in experiment [6], in experiment [7] and in experiment [8] was inactive.

As to `COc1ccc2[nH]cc(C3C[C@H]4CC[C@@H](C3)N4CCC3CCN(C(=O)/C=C/c4ccc(Cl)c(Cl)c4)CC3)c2c1` (stereo partly specified), the growth inhibition in experiment [1] was 80% (active); in experiment [4], 101% (active). For the same molecule, the inhibition in experiment [2] is 38%; in experiment [3], 5%. Further, the outcome in experiment [5], in experiment [6], in experiment [7] and in experiment [8] was inactive.

`CN1CC=C(c2c[nH]c3ccc(Br)cc23)CC1`: the growth inhibition is 80% (active) in experiment [1] and 88% (active) in experiment [4]. Also, the inhibition in experiment [2] is -3%; in experiment [3], 1%. For the same molecule, the outcome in experiment [5], in experiment [6], in experiment [7] and in experiment [8] was inactive.
